The supplement of paper PMC3334620
Over roughly 33,000 sequences, “E-score (-0.5 to 0.5)” has its median near -0.035; the highest 2% begin near 0.34. The full list was thinned out, with the highest values kept by preference.

biological target: T1, Mot3 (UniProt P54785); assay: PBM E-score (8-mer binding enrichment) (E-score (-0.5 to 0.5)); higher = stronger / more preferred TF binding; conditions: protein concentration: 200 nM; construct: GST-full length
T1 sequence: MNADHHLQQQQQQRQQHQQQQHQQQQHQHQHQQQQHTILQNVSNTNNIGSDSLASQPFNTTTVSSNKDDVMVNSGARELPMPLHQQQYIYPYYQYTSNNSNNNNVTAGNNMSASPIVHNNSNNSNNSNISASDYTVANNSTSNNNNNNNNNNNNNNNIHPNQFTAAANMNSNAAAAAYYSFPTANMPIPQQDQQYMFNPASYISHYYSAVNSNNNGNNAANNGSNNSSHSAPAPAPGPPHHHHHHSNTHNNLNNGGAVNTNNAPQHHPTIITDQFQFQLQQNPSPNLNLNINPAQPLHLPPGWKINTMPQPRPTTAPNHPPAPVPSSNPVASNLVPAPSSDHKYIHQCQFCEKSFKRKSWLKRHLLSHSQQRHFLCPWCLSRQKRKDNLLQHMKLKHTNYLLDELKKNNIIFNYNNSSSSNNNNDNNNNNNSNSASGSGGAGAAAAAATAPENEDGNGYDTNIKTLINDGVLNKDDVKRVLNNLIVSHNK
Method: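 Universal 'all 10-mer' protein binding microarrays (Agilent AMADID 015681) probed with GST-tagged S. cerevisiae TFs (full-length or DBD) made by in vitro transcription/translation (PURExpress), about 100-200 nM. Bound TF was detected with fluorescent anti-GST. Each ungapped 8-mer (which stands for itself and its reverse complement) is scored by the PBM enrichment score (E-score), a modified Wilcoxon-Mann-Whitney statistic from -0.5 to +0.5, computed with the Universal PBM Analysis Suite. Scale: above 0.35 generally sequence-specific binding.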

Sequence	PBM E-score
AGGAACCC	0.444
CGCACTGC	-0.0709
AGGAAGCC	-0.161
ATACATAA	0.308
GCCTGTAC	0.338
CTTCCTGC	-0.0264
ACTGGCTG	-0.261
ACGGTTGG	-0.106
TAGGTATA	-0.0008
ATTGTGTA	0.346
AGTACCAA	0.013
GCAGGTAA	0.385
ATGCGCTG	-0.00636
AAGGTTAC	0.0496
CCACGATC	0.0336
AATGAGGT	-0.0627
AATGAGCT	-0.0919
CCTGCATA	0.126
CGGAACAG	-0.216
AGCGCTAG	-0.115
CCACATGA	0.0141
CGTCTGTA	0.135
AGCGAGAG	-0.117
CAGGGATG	0.034
ATTTCCTC	-0.0476

Sequence	PBM E-score
GAAGGCAA	0.489
ATCGGGGA	0.0758
AAAAGGTC	-0.161
AAGACCTG	-0.079
ACAGTCAT	-0.0548
GTGTATAA	0.343
AGTAAACA	0.251
AAGACCGC	-0.139
TTCCTAAA	0.408
GTGATCGA	0.11
ATAGGCAA	0.486
ATAAGGAA	0.299
GTGTAACA	0.343
CACATGTC	0.196
AGGAAAAG	0.305
CATTCAGC	-0.12
CAACACGA	0.363
TCATGTAA	0.414
CGAGAGAG	-0.145
GAGAGGCA	0.239
ATCAACAA	0.224
ATAGGGAA	0.00264
AGGTACAT	0.367
AGTGTCAA	-0.0255
GTATGTGA	0.0776

Sequence	PBM E-score
TGCAGACA	0.0246
AACGGTTC	-0.172
CGTACCTC	-0.144
AAACCGAA	-0.0393
ACGAAACT	-0.0505
CGGGGCTA	-0.291
GGCATGCA	0.146
CGGAAATA	-0.206
CAAGGAAA	0.317
GACACGAA	0.145
ACCGACCC	-0.256
AAGGTAGA	-0.0631
CCTGAACA	0.23
TACCTTCA	0.376
ACTTACAT	0.311
CGAGCGCC	-0.0813
CCGTTAAG	-0.0319
TCAGGCCA	-0.0359
AGGTAACC	0.321
TGCCTTAA	0.471
ACCTGAAC	0.0861
TTGTTAAA	0.256
TCTACACA	0.361
CAGGCATC	0.402
AGCAGGGA	-0.167

Sequence	PBM E-score
CCCTGGTC	-0.315
CAGCGTAC	-0.0299
CTTCTCAC	-0.125
ATCGTGTA	0.39
ACATGTAT	0.357
AGCATGGC	0.0473
CAAAGGAG	-0.0795
ACACGCGG	0.252
AGGAACTC	0.396
GTCTGATA	0.0245
ATACACGG	0.375
CGCATGTA	0.356
GCCTCGCC	-0.17
ATTTCCTA	0.371
GTAAGGCA	0.464
AGACTGTA	-0.109
GTCGCAAA	0.0742
GGGAACTA	-0.0385
AGACGATC	-0.288
CTTTTCGA	-0.07
ATAAAGGC	0.186
ATCGCCAG	-0.289
AATAGCCA	-0.0713
GCTGTCGA	-0.12
CAGGTACA	0.406

Sequence	PBM E-score
AGTGTAAA	0.28
ACAAGGCT	0.111
AATTGCCG	-0.145
ATAGGCGC	0.249
AGGGCAAG	0.13
AACTGGAT	-0.153
CTTGCCGA	-0.0816
CTAAGGCA	0.452
CGCCTGAA	0.297
AGCTGAAC	-0.255
CGACATAA	0.0835
GGACCGTA	-0.201
CGAGACCC	-0.0978
GGCATGTA	0.376
GGCCTCAA	0.00845
TACATCTA	0.227
GGGCACAA	0.0559
AGTACACA	0.313
GTCGAGCA	-0.114
TGCCTCCA	0.404
GTTAGGGA	-0.113
ATCCTAAA	-0.0533
GGACACCA	-0.23
ACTCTACA	0.174
CTTCCTAA	0.0478

Sequence	PBM E-score
CGGAAACA	0.0963
TGAAGCCA	-0.0204
CCTCTGAC	-0.145
GACCTCAC	-0.243
CTTGGCAC	-0.0521
AAGGTCTG	-0.0775
CTTTACAA	0.326
CCTTGTAG	0.311
GGTGCCGA	0.0164
TAGTGTAA	0.206
GACACTAA	-0.106
CAAGGCCC	0.0163
GAATTACA	0.366
ATGCACAT	0.207
GTAGCCTA	0.177
CCAAGCGG	-0.135
AATAGACG	-0.138
AGGCAACC	0.483
AGGAGGCA	0.382
GAAGCCAC	-0.196
CACATGTG	0.194
TACACGGA	0.357
GTTTCCTA	0.411
AACCATTA	0.117
CATGCCTA	0.245

Sequence	PBM E-score
CATTCCTA	-0.129
AGGGTCCG	-0.269
GCTTTACA	0.325
CTAGGAAC	0.372
GCCTCCGA	0.0149
ACTCGAAT	0.00379
TGACTAAA	0.0227
CACACACA	0.249
CTGTGGCC	-0.0368
GATGTGTA	0.347
CAGGTATC	0.056
CAGGAAAA	0.427
CTAGGCCC	-0.21
GACGTGTA	0.318
AGTTACGA	0.138
CTGCCTCC	-0.215
GCATAGGC	0.166
CGCACGCA	-0.03
CTTGCCTC	0.425
CCCTTCGA	0.0666
GGGGCAAC	-0.0256
CTAGACAC	0.0958
